“And” between values parts separate entries of the source, which are not always exact repeats. Identical values can stand only once. Results filed as inconclusive are left out. Where a call stands in place of a potency, no number is given. The source made the active and inactive calls. Unless noted, the call rests on the fitted dose curve; in most records, active means well fitted curve in the direction sought with a large enough effect in the repeat runs; inconclusive means weak or mixed curves; inactive means no such curve, though single readings can be large; an effect the other way counts as inactive or inconclusive.
Tests used:
[1] = qHTS assay to identify small molecule antagonists of the glucocorticoid receptor (GR) signaling pathway - cell viability counter screen (AID 720693); further: nearly all actives have a fitted effect of over 55% in size; further: potency means the concentration at half of the fitted maximal effect
[2] = qHTS assay for identifying genotoxic compounds that show differential cytotoxicity against isogenic chicken DT40 cell lines with known DNA damage response pathways - wild type cell line (AID 743012); further: nearly all actives have a fitted effect of over 60% in size; further: potency means the concentration at half of the fitted maximal effect
Outline: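 First, wild type DT40 cells were plated at 300 per well and equilibrated about 0.5 h at 37 C/5% CO2. Next, compounds in DMSO were added and exposure lasted 40 h. Finally, CellTiter-Glo was added for 30 min at room temperature and luminescence recorded.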

[3] = qHTS assay for identifying genotoxic compounds that show differential cytotoxicity against isogenic chicken DT40 cell lines with known DNA damage response pathways - Rev3 mutant cell line (AID 743014); further: nearly all actives have a fitted effect of over 55% in size; further: potency means the concentration at half of the fitted maximal effect
[4] = qHTS assay for identifying genotoxic compounds that show differential cytotoxicity against isogenic chicken DT40 cell lines with known DNA damage response pathways - Rad54/Ku70 mutant cell line (AID 743015); further: nearly all actives have a fitted effect of over 60% in size; further: potency means the concentration at half of the fitted maximal effect
[5] = qHTS assay to identify small molecule antagonists of the androgen receptor (AR) signaling pathway using the MDA cell line - cell viability counter screen (AID 743041; further: nearly all actives have a fitted effect of over 45% in size)
Outline: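 R1881-driven MDA-kb2 AR-luc cells, 3,000/well, were dosed with library compounds for 16 h; cell health came from CellTiter-Fluor fluorescence in the reporter wells.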

[6] = qHTS assay to identify small molecule antagonists of the androgen receptor (AR) signaling pathway - cell viability counter screen (AID 743033; further: nearly all actives have a fitted effect of over 45% in size)
[7] = molecular target: Androgen receptor (Homo sapiens) (UniProt P10275); test: qHTS assay to identify small molecule antagonists of the androgen receptor (AR) signaling pathway (AID 743035; active means well fitted inhibition curve with a large enough effect in the signal ratio in the repeat runs, not every such curve was filed as active; the % refers to the signal ratio)
Chain of Androgen receptor (Homo sapiens) (P10275 whole entry, looked up): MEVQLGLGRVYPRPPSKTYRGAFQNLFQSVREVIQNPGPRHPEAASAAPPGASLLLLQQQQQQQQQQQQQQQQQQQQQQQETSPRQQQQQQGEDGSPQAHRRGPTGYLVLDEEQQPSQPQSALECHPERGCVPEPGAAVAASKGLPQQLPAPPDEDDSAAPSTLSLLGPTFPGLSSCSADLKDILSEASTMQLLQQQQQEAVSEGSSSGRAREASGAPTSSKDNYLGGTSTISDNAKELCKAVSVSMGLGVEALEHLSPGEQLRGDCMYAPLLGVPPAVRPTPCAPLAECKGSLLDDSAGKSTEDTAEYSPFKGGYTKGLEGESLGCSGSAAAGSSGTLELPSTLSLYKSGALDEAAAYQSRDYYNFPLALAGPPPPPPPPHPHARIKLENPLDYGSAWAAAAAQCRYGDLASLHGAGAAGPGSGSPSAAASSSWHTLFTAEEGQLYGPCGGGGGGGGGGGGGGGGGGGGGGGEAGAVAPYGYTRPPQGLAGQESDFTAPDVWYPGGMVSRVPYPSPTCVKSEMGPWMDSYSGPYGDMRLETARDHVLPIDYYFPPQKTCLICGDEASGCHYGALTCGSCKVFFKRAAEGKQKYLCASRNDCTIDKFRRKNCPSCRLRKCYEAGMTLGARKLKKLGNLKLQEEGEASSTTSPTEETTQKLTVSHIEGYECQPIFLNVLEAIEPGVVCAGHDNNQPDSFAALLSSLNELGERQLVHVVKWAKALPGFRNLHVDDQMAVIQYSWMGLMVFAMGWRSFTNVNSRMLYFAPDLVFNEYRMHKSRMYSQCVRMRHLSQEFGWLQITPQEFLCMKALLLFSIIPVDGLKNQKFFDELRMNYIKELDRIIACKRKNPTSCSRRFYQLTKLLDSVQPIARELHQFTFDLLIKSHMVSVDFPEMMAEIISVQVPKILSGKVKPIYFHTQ
Outline: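 Beta-lactamase FRET read (2 h RT incubation with LiveBLAzer B/G) following 16 h of compound plus R1881 treatment of AR-UAS-bla HEK293 cells, which had been pre-incubated 4 h at 37C.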

[8] = molecular target: Androgen receptor (Homo sapiens) (UniProt P10275); test: qHTS assay to identify small molecule agonists of the androgen receptor (AR) signaling pathway (AID 743036; active means well fitted activation curve with a large enough effect in the signal ratio in the repeat runs, with a control signal flat, not every such curve was filed as active; the % refers to the signal ratio)
Outline: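 Cell-based FRET reporter assay: HEK293 line with a UAS-beta-lactamase construct, compounds added in DMSO, 16 h exposure at 37C, then 2 h substrate step at room temperature and fluorescence intensity read.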

[9] = molecular target: Androgen receptor (Homo sapiens) (UniProt P10275); test: qHTS assay to identify small molecule agonists of the androgen receptor (AR) signaling pathway using the MDA cell line (AID 743040; further: nearly all actives have a fitted effect of over 20% in size)
Outline: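 After a 5 h incubation at 37C and 0% CO2, MDA-kb2 reporter cells were dosed with compounds in DMSO and kept 16 h under the same conditions. Luciferase activity was then read as luminescence with ONE-Glo.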

[10] = molecular target: Androgen receptor (Homo sapiens) (UniProt P10275); test: qHTS assay to identify small molecule antagonists of the androgen receptor (AR) signaling pathway using the MDA cell line (AID 743042; further: nearly all actives have a fitted effect of over 55% in size)
Outline: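 Antagonist mode: compounds plus R1881 agonist added to MDA-kb2 AR-luc cells, incubated 16 h at 37C. Luciferase reporter luminescence quantified, with multiplexed CellTiter-Fluor readout for cell viability.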

In the case of `NC(=O)CCCCC(N)=O`, the Potency [1] is reported as “inactive”, the Potency [2] is reported as “inactive” and the Potency [3] is reported as “inactive”. The Potency [4] was “inactive” and the Potency [5] was “inactive”.
For `CNCc1ccc(NC(=O)c2c[nH]c3c2C(=O)CCC3)cc1`, the Potency [1] was “inactive”, the Potency [2] was 61.1 µM (active) and the Potency [3] was 54.5 µM (active). The Potency [4] was 54.5 µM (active) and the Potency [5] was “inactive”.
For `CCC1CCC(CCC(=O)O)C1` (configuration not stated), the Potency [1] was “inactive”, the Potency [2] was “inactive” and the Potency [3] was “inactive”. For the same molecule, the Potency [6] was “inactive”.
In the case of `CCCc1nc2c(C)cc(-c3nc4ccccc4n3C)cc2n1Cc1ccc(-c2ccccc2C(=O)O)cc1`, the Potency [1] is reported as “inactive”, the Potency [2] is reported as “inactive” and the Potency [3] is reported as “inactive”. For the same molecule, the Potency [4] was “inactive”, the Potency [6] was “inactive” and the Potency [5] was “inactive”.
In the case of `CC1CCC(C(C)CS)CC1S` (configuration not stated), the Potency [1] is reported as 49 µM (active), the Potency [2] is reported as “inactive” and the Potency [3] is reported as “inactive”. For the same molecule, the Potency [4] was “inactive”, the Potency [7] was “inactive” and the outcome [8] was “inactive”. The Potency [9] was “inactive”, the Potency [5] was “inactive” and the Potency [10] was “inactive”.
In the case of `CCOC(=O)C(C)O` (configuration not stated), the Potency [1] is reported as “inactive”, the Potency [2] is reported as “inactive” and the Potency [3] is reported as “inactive”. For the same molecule, the Potency [4] was “inactive”, the Potency [6] was “inactive” and the Potency [5] was “inactive”.
With `CCC(C)(C)C(=O)O` the Potency [1] was “inactive”, the Potency [2] was “inactive” and the Potency [3] was “inactive”. For the same molecule, the Potency [6] was “inactive”, the Potency [7] was “inactive” and the outcome [8] was “inactive”. For the same molecule, the Potency [5] was “inactive” and the Potency [10] was “inactive”.
For `CCOC(=O)c1c(N)sc2c1CCN(Cc1ccccc1)C2`, the Potency [1] was “inactive”, the Potency [2] was 29.8 µM (active) and the Potency [3] was 29.8 µM (active). The Potency [4] was 26.6 µM (active), the Potency [6] was “inactive” and the Potency [5] was “inactive”.
With `O=C1NC(=O)c2cccc3cccc1c23` the Potency [1] was “inactive”, the Potency [2] was “inactive” and the Potency [3] was “inactive”. The Potency [4] was 48.6 µM (active), the Potency [6] was “inactive” and the Potency [5] was “inactive”.
In the case of `CCO[Si](C)(CCCOCC1CO1)OCC` (configuration not stated), the Potency [1] is reported as “inactive”, the Potency [2] is reported as 13.7 µM (active) and the Potency [3] is reported as 7.7 µM (active). For the same molecule, the Potency [4] was 27.3 µM (active), the Potency [6] was “inactive” and the Potency [5] was “inactive”.
In the case of `O=C(O)CNC(=O)c1ccccc1I`, the Potency [1] is reported as “inactive”, the Potency [2] is reported as “inactive” and the Potency [3] is reported as “inactive”. For the same molecule, the Potency [4] was “inactive” and the Potency [5] was “inactive”.
For `CC(C)c1ccc(C(=O)N=C(N)N)cc1S(C)(=O)=O`, the Potency [1] was “inactive”, the Potency [2] was “inactive” and the Potency [3] was “inactive”. The Potency [4] was “inactive”, the Potency [6] was “inactive” and the Potency [5] was “inactive”.
With `CN1CCCN(C(c2ccccc2)c2ccc(Cl)cc2)CC1` (configuration not stated) the Potency [1] was “inactive”, the Potency [2] was 9.44 µM (active) and the Potency [3] was 11.9 µM (active). For the same molecule, the Potency [4] was 18.8 µM (active), the Potency [9] was “inactive” and the Potency [5] was “inactive”. The Potency [10] was “inactive”.
With `O=C(O)c1ccc(O)cc1O` the Potency [1] was “inactive”, the Potency [2] was “inactive” and the Potency [3] was “inactive”. For the same molecule, the Potency [4] was “inactive” and the Potency [5] was “inactive”.
With `CC(C)(O)CCc1ccccc1` the Potency [1] was “inactive”, the Potency [2] was “inactive” and the Potency [3] was “inactive”. For the same molecule, the Potency [4] was “inactive” and the Potency [5] was “inactive”.
For `CCN(CC)C(=O)N1CCN(C)CC1`, the Potency [1] was “inactive”, the Potency [2] was “inactive” and the Potency [3] was “inactive”. For the same molecule, the Potency [4] was “inactive” and the Potency [5] was “inactive”.
With `NC(=O)c1ccccc1[N+](=O)[O-]` the Potency [1] was “inactive”, the Potency [2] was “inactive” and the Potency [3] was “inactive”. The Potency [4] was “inactive”, the Potency [6] was “inactive” and the Potency [5] was “inactive”.
For `Cc1cc(CCC(=O)OCCOCCOCCOC(=O)CCc2cc(C)c(O)c(C(C)(C)C)c2)cc(C(C)(C)C)c1O`, the Potency [1] was “inactive”, the Potency [2] was 26.6 µM (active) and the Potency [3] was 26.6 µM (active). The Potency [4] was 23.7 µM (active) and the Potency [5] was “inactive”.
With `CC[C@H]1OC(=O)[C@H](C)[C@@H](O[C@H]2C[C@@](C)(OC)[C@@H](O)[C@H](C)O2)[C@H](C)[C@@H](O[C@@H]2O[C@H](C)C[C@H](N(C)C)[C@H]2O)[C@](C)(O)C[C@@H](C)CN(C)[C@H](C)[C@@H](O)[C@]1(C)O` the Potency [1] was “inactive”, the Potency [2] was 3.76 µM (active) and 2.87 µM (active) and the Potency [3] was 2.11 µM (active) and 1.81 µM (active). For the same molecule, the Potency [4] was 3.76 µM (active) and 2.56 µM (active), the Potency [6] was “inactive” and the Potency [5] was “inactive”.
In the case of `ClC1=C(Cl)C1(Cl)Cl`, the Potency [1] is reported as “inactive”, the Potency [2] is reported as “inactive” and the Potency [3] is reported as “inactive”. The Potency [4] was “inactive” and the Potency [5] was “inactive”.
With `COc1ccc(-n2nc(C(F)F)cc2-c2ccc(S(C)=O)cc2)cc1` (configuration not stated) the Potency [1] was “inactive”, the Potency [2] was 61.1 µM (active) and the Potency [3] was 30.6 µM (active). The Potency [4] was 54.5 µM (active) and the Potency [5] was “inactive”.
For `OCC(CO)n1cnc(-c2ccc(F)cc2)c1-c1ccnc(Oc2ccccc2)n1`, the Potency [1] was “inactive”, the Potency [2] was 68.5 µM (active) and the Potency [3] was 68.5 µM (active). The Potency [4] was 68.5 µM (active), the Potency [6] was “inactive” and the Potency [5] was “inactive”.
With `CCCCCCCC(=O)OCCCCCC` the Potency [7] was “inactive”.
With `CCOC(=O)c1ccc(NC(=O)CN2CCCCC2)cc1` the Potency [7] was “inactive”.
In the case of `COc1cc(S(=O)(=O)Nc2ccccc2)c(OC)cc1N`, the Potency [1] is reported as “inactive”, the Potency [6] is reported as “inactive” and the Potency [5] is reported as “inactive”.
In the case of `CC(C(=O)O)c1ccc(C(=O)c2cccs2)cc1` (configuration not stated), the Potency [2] is reported as “inactive”, the Potency [3] is reported as “inactive” and the Potency [4] is reported as “inactive”. The Potency [6] was “inactive” and the Potency [5] was “inactive”.
For `CC(=O)OCCC(C)CC(C)(C)C` (configuration not stated), the Potency [2] was “inactive”, the Potency [3] was “inactive” and the Potency [4] was “inactive”. For the same molecule, the Potency [6] was “inactive” and the Potency [5] was “inactive”.
In the case of `CC(=O)NNC(C)=O`, the Potency [2] is reported as “inactive”, the Potency [3] is reported as “inactive” and the Potency [4] is reported as “inactive”. For the same molecule, the Potency [6] was “inactive” and the Potency [5] was “inactive”.
In the case of `O[C@@H](CNC[C@H](O)[C@H]1CCc2cc(F)ccc2O1)[C@@H]1CCc2cc(F)ccc2O1`, the Potency [2] is reported as 6.68 µM (active), the Potency [3] is reported as 13.3 µM (active) and the Potency [4] is reported as 11.9 µM (active).
With `C[C@H](CS)C(=O)N1CCC[C@H]1C(=O)O` the Potency [2] was “inactive”, the Potency [3] was “inactive” and the Potency [4] was “inactive”. The Potency [6] was “inactive”, the outcome [8] was “inactive” and the Potency [9] was “inactive”. The Potency [5] was “inactive” and the Potency [10] was “inactive”.
With `CCc1ccc(C)cc1` the Potency [2] was “inactive”, the Potency [3] was “inactive” and the Potency [4] was “inactive”. For the same molecule, the Potency [6] was “inactive”, the Potency [7] was “inactive” and the outcome [8] was “inactive”. The Potency [9] was “inactive”, the Potency [5] was “inactive” and the Potency [10] was “inactive”.

— PubChem BioAssay (Tox21)
